# Assay results reported in PubChem BioAssay AID504891 (National Center for Advancing Translational Sciences (NCATS), 2011).
# Hit rate of the full screen: of about 390,000 compounds, about 35 (0.009%) were called active. Entries that show only a call come without a potency. About 6% were inconclusive and are not listed. Calls come from the whole dose curve; as a rule, active = well fitted inhibition curve with a large enough effect in the polarisation, with a control signal flat (not every such curve was filed as active); inconclusive = small, poorly fitted or top-dose-only effect, or effect the other way, or a change in a side signal; inactive = no such curve, though single readings can be large or run the other way; the % refers to the polarisation. This excerpt belongs to a sample that is enriched for actives.
# Target: Peptidyl-prolyl cis-trans isomerase NIMA-interacting 1 (Homo sapiens) (UniProt Q13526)
# Sequence (Q13526 whole entry, looked up): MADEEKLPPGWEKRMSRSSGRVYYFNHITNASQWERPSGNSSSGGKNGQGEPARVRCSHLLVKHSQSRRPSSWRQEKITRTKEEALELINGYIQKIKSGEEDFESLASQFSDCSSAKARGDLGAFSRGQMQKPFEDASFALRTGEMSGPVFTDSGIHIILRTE
# Test: qHTS Assay to Find Inhibitors of Pin1
# Conditions: Pin1 FP peptide displacement, HiFluor488, 10 min; series mostly up to 115 µM
# Text: NIH Molecular Libraries Probe Production Network [MLPCN]
# NIH Chemical Genomics Center [NCGC]
# The unique chemical properties of Pro allow for the adoption of two completely distinct amide bond conformations (cis and trans). Peptidyl-prolyl cis/trans isomerases (PPIases) are evolutionary conserved enzymes that catalyze cis/trans isomerization of peptidyl-prolyl peptide bonds. Distinct from all other PPIases such as cyclophilins and FK506-binding proteins (FKBPs), Pin1 binds a subset of phos.Ser/Thr-Pro-containing proteins using its protein-targeting WW domain and isomerizes only specific phos.Ser/Thr-Pro bonds, which cannot be effectively catalyzed by other known PPIases.
# Pin1-catalyzed conformational regulation can control a spectrum of activities of many key regulators in diverse cellular processes such as cell growth, genotoxic and other stress responses, immune response, germ cell development, neuronal differentiation and survival. Pin1 has emerged as a novel molecular timer that modulates its multiple targets at various steps of a given cellular process to synergistically control the amplitude and duration of a cellular response or process. Importantly, Pin1 is tightly regulated by multiple levels and its deregulation has an important role in a growing number of pathological conditions, including cancer, Alzheimer's disease, aging, asthma and microbial infection, providing a potentially new therapeutic option.
# The goal of this screen is to find small-molecule inhibitors of Pin1 using a fluorescence polarization competition assay. A HiFluor-488-labeled peptide binds to the active site of Pin1 and can be displaced by compounds. Compounds were screened as a concentration-titration series that ranged from 57 uM to 0.7 nM.
# NCGC Assay Protocol Summary:
# Pin1 (0.6 uM) was dispensed into black, solid 1536-well plates at 2 uL/well in 10 mM HEPES (pH 7.5), 10 mM NaCl, 0.01% Tween20, 1 mM DTT, and 1% glycerol. Then, 23 nL of compounds or DMSO were delivered to each well using a pin tool. Two uL of Pin1-1b-HiFluor488 peptide (10 mM HEPES (pH 7.5), 10 mM NaCl, 0.01% Tween20, 1 mM DTT, and 1% glycerol, 0.02 uM Pin1-1b-HiFluor488) was then dispensed, and plates were incubated at room temperature for 10 min. The plates were measured on a ViewLux plate reader for fluorescence polarization signal using a 480/20 nM nm excitation filter and 540/25 nM nm S and P emission filters with a 20 second exposure. The %Activity was determined from the corrected fluorescence polarization values. Unlabeled Pin1-1c peptide was used as a control (3.5 mM two-fold serial; 20 uM final concentration) along with a 1x (0.3 uM) and 0x (no-enzyme) Pin1 enzyme control to normalize %Activity of identified inhibitors; 0x enzyme values corresponded to 100%Activity (full inhibition), while 1x Pin1 enzyme values were used to normalize 0%Activity (no inhibition).
# Concentration-response curves were fitted to the signals arising from the resulting fluorescence polarization. The concentration-effect curves were then classified based on curve quality (r2), response magnitude and degree of measured activity, and compounds were subsequently categorized based on their curve class.
# Keywords: Peptidyl prolyl isomerase, Pin1, fluorescence polarization, MLSMR, MLPCN, NIH Roadmap, qHTS, NCGC
# Potency is the fitted concentration of half-maximal effect.
SMILES,"activity, negative = inhibition",Potency
COc1cccc(C2c3c(ncn(-c4cccc(Br)c4)c3=N)Oc3ccc4ccccc4c32)c1 (centres undefined),inactive,
COc1ccc(-c2nc(=N)sn2-c2ccccc2)cc1,inactive,
COC(=O)c1cnn(-c2ccc(C(=O)Nc3ccc(OC(F)(F)F)cc3)cc2)c1N,inactive,
COc1ccc(C2/C=C\CN(Cc3ccco3)C(C)C(=O)N2Cc2ccc(F)cc2)cc1 (centres undefined),inactive,
COc1ccc(OC)c(NC(=O)C2CCN(S(=O)(=O)c3ccc(C)cc3)CC2)c1,inactive,
O=C(O)c1ccc(Cn2c(SCc3ccc(F)cc3)nc3ccncc32)cc1,inactive,
CCOC(=O)N1CCc2c(sc3c2c(=O)n(Cc2ccccc2)c(=O)n3CC(=O)Nc2cccc(C)c2)C1,inactive,
CC(Nc1ncnc2ccc(-c3ccc4c(c3)OCO4)cc12)c1ccco1 (centres undefined),inactive,
Cn1nnnc1Sc1ncnc2scc(-c3ccccc3[N+](=O)[O-])c12,inactive,
COc1ccc(C2/C=C\CN(C(=O)c3ccc(C)cc3)C(Cc3ccccc3)C(=O)N2Cc2ccc(F)cc2)cc1 (centres undefined),inactive,
CCOc1ccccc1NC(=O)Cn1c(=O)n(-c2cccc(C)c2)c(=O)c2c1c1cc(OC)ccc1n2C,inactive,
Cc1cc2c(cc3c(SCc4nc(-c5ccccc5)oc4C)nnc(C)n32)o1,inactive,
COc1ccc(C2Nc3ccccc3C(=O)N2Cc2ccc(Cl)cc2)cc1COc1ccc(NC(C)=O)cc1 (centres undefined),inactive,
O=C(c1ccco1)n1nc(-c2ccc(Cl)cc2)nc1NCc1ccccc1,inactive,
Cc1cc(C)n2ncc(C(=O)N3CCCC3)c2n1,inactive,
COCCNC(=O)CSc1nc(-c2ccccc2)[nH]c1-c1ccc(C)cc1,inactive,
NC(=O)C1CCN(c2cc(-c3ccc4c(c3)OCCCO4)ncn2)CC1,inactive,
Cc1ccc(S(=O)(=O)NC(N)=NCCC[C@@H](NC(=O)CNC(=O)c2ccccc2)C(=O)Nc2cc(C(F)(F)F)ccc2Cl)cc1,inactive,
COc1ccc(N2CCN(C(=O)c3c(C)oc4nc(C)nc(N5CCCC5)c34)CC2)cc1,inactive,
N#Cc1nc(Nc2cccc(Cl)c2)nc(NC2CCCC2)n1,inactive,
CC(C)(C)NS(=O)(=O)c1cccc(Nc2nn3c(=O)c4ccccc4nc3s2)c1,inactive,
CCCOc1ccc(NC(=O)CC2C(=O)N(c3ccccc3)C(=O)N2Cc2ccco2)cc1 (centres undefined),inactive,
CCC(=O)N1CCc2cc(CNS(=O)(=O)c3ccc(Br)s3)ccc21,inactive,
Cc1cccc2c1-c1sc(C(=O)Nc3ccc(F)cc3F)cc1CO2,inactive,
COc1ccc(CNC(=O)CSc2n[nH]c(-c3ccc(F)cc3)n2)cc1,inactive,
O=C(CNC(=O)c1ccc(Cl)cc1Cl)OC(C(=O)Nc1cc(C(F)(F)F)ccc1Cl)c1ccccc1 (centres undefined),inactive,
Cc1ccc(Cn2ncc3c4sc(C)cc4n(C)c3c2=O)c(C)c1,inactive,

SMILES,"activity, negative = inhibition",Potency
CCc1cc2c(cc3c(=O)n(CC(=O)N4CCN(c5cc(Cl)ccc5C)CC4)ncn32)s1,inactive,
Cc1cc2c(s1)c1cnn(Cc3c(F)cccc3Cl)c(=O)c1n2C,inactive,
CN1C(=O)c2ccccc2Sc2ccc(NC(=O)Cc3ccc(Cl)cc3)cc21,inactive,
Cc1ccc(S(=O)(=O)N2CCN(c3nc(-n4cnc5ccccc54)nc4ccccc34)CC2)cc1,inactive,
COc1cccc(OC2=NS(=O)(=O)c3ccccc32)c1,inactive,
CC(C)c1ccc(NC(=O)C2CCN(c3nc(-c4ccc(C(C)C)cc4)no3)CC2)cc1,inactive,
CCOc1ccccc1CNC(=O)c1ccc2c(c1)nc1n2CCC(C)C1 (centres undefined),inactive,
CCN(CC)/[N+]([O-])=N/Oc1cc(O/[N+]([O-])=N/N2CCCC2CO)c([N+](=O)[O-])cc1[N+](=O)[O-] (centres undefined),inactive,
O=C(CNC(=O)c1ccc(Cl)c(C(F)(F)F)c1)OC(C(=O)Nc1cc(C(F)(F)F)ccc1Cl)c1ccccc1 (centres undefined),inactive,
CC1CCCN(S(=O)(=O)c2ccc3[nH]c(=O)cc(C(=O)NCCc4ccc(Cl)cc4)c3c2)C1 (centres undefined),inactive,
COc1ccc(CN(Cc2ccccc2)C(=O)c2ccc(O)cc2)cc1COc1ccc(NC(C)=O)cc1,inactive,
COc1ccc(C2Nc3ccccc3C(=O)N2Cc2ccccc2)cc1COc1ccc(C(N)=O)cc1 (centres undefined),inactive,
CS(=O)(=O)c1ccc(-c2nnc(NC(=O)c3ccc4c(c3)OCCO4)o2)cc1,inactive,
OCCNc1ncnc2oc(-c3ccco3)c(-c3ccco3)c12,inactive,
COC(=O)c1ccccc1S(=O)(=O)Nc1ccc(OC)cc1,inactive,
Cc1ccc(-c2nnc3c4ccccc4c(C)nn23)cc1NC(=O)c1cccc(Br)c1,inactive,
Cc1cccc(S(=O)(=O)c2cn(Cc3ccccc3)c3cc(N4CCOCC4)c(F)cc3c2=O)c1,inactive,
CC1CCCCN1S(=O)(=O)c1ccc(F)c(C(=O)Nc2ccccc2C(F)(F)F)c1 (centres undefined),inactive,
O=C(NCC1CC1)C1(C(F)(F)F)C/C(=C\CCO)CCCO1 (centres undefined),inactive,
C=C1CCN(C(CC(C)C)C(=O)N2CCOCC2)S(=O)(=O)c2ccccc21 (centres undefined),inactive,
Cc1ccc(CNc2ncnc3cc(-c4ccc5c(c4)OCO5)ccc23)o1,inactive,
COc1ccc(Cl)cc1NC(=O)CSc1nc2ccccc2c2nc(-c3ccccc3)nn12,inactive,
O=[S+]([O-])(c1ccc(OC(F)(F)F)cc1)N1CCN([S+](=O)([O-])c2ccc3c(c2)OCCO3)CC1,inactive,
COc1ccc(-c2ccc3ncnc(NCc4cccs4)c3c2)cc1OC,inactive,
CCc1ccccc1NC(=O)c1ccc2nc(CCc3ccccc3)oc2c1,inactive,
COc1ccc(C2Nc3ccccc3C(=O)N2Cc2ccco2)cc1COc1cccc(NC(C)=O)c1 (centres undefined),inactive,
O=C(CC1Oc2ccc(Cl)cc2NC1=O)NCc1ccccc1 (centres undefined),inactive,

SMILES,"activity, negative = inhibition",Potency
Cc1ccc2[nH]c3c(=O)n(CC(=O)NC(C)C)ncc3c2c1,inactive,
O=C(Cn1c(-c2cccs2)cc2ccccc21)NCCc1ccc(Cl)cc1,inactive,
COc1cc(Cl)c(C)cc1Nc1nnc(-n2nc(C)cc2C)c2ccccc12,inactive,
Cc1ccc(CNC(=O)CSc2c(C)cnc3c2c(=O)n(C)c(=O)n3C)cc1,inactive,
COc1ccc(N2CCN(S(=O)(=O)CCNC(=O)C(c3ccccc3)c3ccccc3)CC2)cc1,inactive,
Cc1ccc(C(=O)NC2CCN(C#N)CC2)cc1,inactive,
COc1cc(OC)cc(C(=O)Nc2cc3nn(-c4ccccc4)nc3cc2Cl)c1,inactive,
N#CN1CCC(NS(=O)(=O)c2cccc(F)c2)C1 (centres undefined),inactive,
O=C(COc1ccccc1)NCc1ccc2c(c1)CCN2C(=O)c1ccc(F)cc1,inactive,
COc1ccc(OC)c(NC(=O)CN2CCCN(Cc3cc(C)ccc3C)S2(=O)=O)c1,inactive,
Brc1ccc2c(c1)NC(c1cccnc1)=NC(c1ccccc1)=N2,inactive,
O=C1CC(c2ccccc2)CC2=C1C(c1ccco1)n1nc(C(F)(F)F)nc1N2 (centres undefined),inactive,
Cc1cc2n(n1)C(c1cc(C(C)(C)C)c(O)cc1O)Nc1ccccc1-2 (centres undefined),inactive,
Cc1ccc(-c2nc(=N)sn2Cc2ccccc2)cc1,inactive,
CCc1cccc(C)c1NS(=O)(=O)c1ccc(-c2cc(C)no2)s1,inactive,
CCc1ccc(CNC(=O)C2CCN(c3nn4cc(-c5ccc(F)cc5)nc4s3)CC2)cc1,inactive,
CCCCN(C)CCCNC(=O)CN1N=C(c2ccc(OC)cc2)CCC1=O,inactive,
O=S(=O)(c1ccc2nc(NCc3ccccc3Cl)ccc2c1)N1CCCCC1,inactive,
CN(C(=O)COC(=O)c1cc(-c2ccco2)nc2ccccc12)C1CCS(=O)(=O)C1 (centres undefined),,35.5 µM (active)
O=S1(=O)N=C(Oc2cccc(Br)c2)c2ccccc21,inactive,
O=[S+]([O-])(c1ccc2c(c1)OCCO2)N1CCN([S+](=O)([O-])c2c(Cl)cc(Cl)cc2Br)CC1,inactive,
CCOC(=O)c1ccc(NC(=O)CC2C(=O)N(c3ccccc3)C(=O)N2Cc2cccs2)cc1 (centres undefined),inactive,
O=C1CCc2cc(S(=O)(=O)Nc3cccc(Oc4ccccc4)c3)ccc2N1,inactive,
O=C(c1ccccc1F)N1CCC(c2nc3c(nnn3Cc3cccc(F)c3)c(=O)[nH]2)CC1,inactive,
CCN(CC)S(=O)(=O)c1ccc2c(c1)N(CC(=O)NCc1ccccc1)C(=O)CS2,inactive,
